Measured values as given in PubChem BioAssay AID652054 (National Center for Advancing Translational Sciences (NCATS), 2013).
The whole screen tested about 360,000 compounds, of which about 9,100 (2.5%) were called active. Not shown: some 4% with an inconclusive outcome. The entries come from a sample that favours actives as a whole. Values without a mark were called inactive. No stated cut-off is given here; in the data, active means max response below about -50%; inconclusive means no clear call, values can overlap the other calls; inactive means above that.

target: D(3) dopamine receptor (Homo sapiens) (UniProt P35462); test: qHTS of D3 Dopamine Receptor Antagonist: qHTS; conditions: D3R cells, DiscoveRx beta-arrestin luminescence, antagonist mode; hits give low values
Sequence (P35462 whole entry, looked up): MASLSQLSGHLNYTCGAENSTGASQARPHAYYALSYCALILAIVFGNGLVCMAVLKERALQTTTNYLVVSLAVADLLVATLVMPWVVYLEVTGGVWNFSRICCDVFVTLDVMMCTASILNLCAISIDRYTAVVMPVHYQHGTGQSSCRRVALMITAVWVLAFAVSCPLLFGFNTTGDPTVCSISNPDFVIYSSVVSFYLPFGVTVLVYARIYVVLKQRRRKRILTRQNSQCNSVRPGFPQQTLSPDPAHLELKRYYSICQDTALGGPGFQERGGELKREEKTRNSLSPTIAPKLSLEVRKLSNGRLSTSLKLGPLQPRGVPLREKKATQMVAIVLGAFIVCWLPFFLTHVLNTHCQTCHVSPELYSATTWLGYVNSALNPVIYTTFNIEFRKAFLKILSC
Summary of the method: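 Cells plated overnight at 1500 cells/well, then exposed to library compounds with dopamine controls for 90 minutes at 37 degrees C. DiscoveRx reagent added for 30–60 minutes at room temperature; luminescence read, quantitative HTS format.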
On the % scale 0 is the no-effect control and ±100 the full control effect.

Row | SMILES | max response, negative = inhibition
1 | COC(=O)[C@]12CCCCC=C1N(Cc1cccc3ccccc13)C(=O)[C@H](CC(=O)N1CCOCC1)C2 | -10.3%
2 | COC(=O)c1ccc2nc(-c3ccc(F)cc3)c(Cc3ccc(C)cc3)n2c1 | 19.7%
3 | Cc1nc2c(OCc3ccc(Cl)cc3)cccn2c1N(C)Cc1cccs1 | -0.327%
4 | Cc1ccc(OCC(=O)Oc2ccccc2[N+](=O)[O-])cc1 | 0.0069%
5 | COc1ccc(NC(=O)C/C(C)=N/NC(=O)c2cnccn2)cc1Cl | 3.87%
6 | N/C(=N\OC(=O)Nc1ccccc1)c1ccno1 | -63.2% (active)
7 | FC(F)(F)Oc1ccccc1C(c1nnnn1C1CCCCC1)N1CCN(C/C=C/c2ccccc2)CC1 (stereo unspecified) | -77.9% (active)
8 | CCCCn1nnnc1C(c1cc2ccccc2o1)N(C)Cc1ccc(Cl)c(Cl)c1 (stereo unspecified) | 16.5%
9 | O=[N+]([O-])c1ccc(N2CCNCC2)cc1NCc1cccnc1 | 1.82%
10 | C#CCOCCOCCOCCNc1nc(N2CCN(C(=O)[C@H](C(C)C)n3cc(CCO)nn3)CC2)nc(N2CCN(C(=O)[C@H](C(C)C)n3cc(CCO)nn3)CC2)n1 | 8.41%
11 | CCc1cc(-c2nnn(CCC3COCCO3)c2CC)ccc1-c1cn(Cc2ccc3ccccc3c2)nn1 (stereo unspecified) | -10.8%
12 | O=C(/C=C/[C@H]1O[C@@H](n2ccc(=O)[nH]c2=O)[C@H](O)[C@@H]1O)NCc1ccccn1 | 9.97%
13 | CCOC(=O)[C@]12CCCC=C1N(Cc1ccc3c(c1)OCO3)C(=O)[C@H](CC(=O)N1CCN(C(=O)c3ccco3)CC1)C2 | -0.946%
14 | CC(=O)Nc1ccc(S(=O)(=O)N2CCN(CCCOc3cc(C)ccc3C)CC2)cc1 | 15.6%
15 | COc1ccccc1C(=O)NCCC(=O)NC1=NCCS1 | 0%
16 | O=C(CNC(=O)c1ccc2ccccc2c1)Nc1ncccc1O | 8.18%
17 | CC(=O)Nc1ccc(NC(=O)CCCNC(=O)c2ccc(Cl)cc2)cc1 | -16.5%
18 | C[C@H](O)[C@@H]1C(=O)N2CCc3c([nH]c4ccccc34)[C@@H]2C[C@@H]1N(C)C(=O)Nc1ccc(F)cc1 | -19.9%
19 | Nc1nc2ncccn2c1-c1ccccc1 | -1.52%
20 | Cc1ccc(/C=N\n2c(-c3ccccc3)n[nH]c2=S)s1 | -72.1% (active)
21 | CCOc1ccc(/C=C2\SC(=S)N(NC(=O)c3ccncc3)C2=O)cc1OC | -13.1%
22 | O=C(/C=C/c1ccccc1[N+](=O)[O-])OCC(=O)N1CCCC1 | 9.84%

Row | SMILES | max response, negative = inhibition
23 | Cn1cnnc1Sc1ccc(S(C)(=O)=O)cc1[N+](=O)[O-] | -78.8% (active)
24 | CCC(C)NCCOCCOc1ccc(Br)cc1C (stereo unspecified) | -71.5% (active)
25 | COc1ccc(OCC(=O)N2CCN(C(=O)c3cccs3)CC2)cc1 | 5.1%
26 | CC(OC(=O)c1cccc(S(=O)(=O)N2CCOCC2)c1)C(=O)NCC1CCCCC1 (stereo unspecified) | -12.6%
27 | COc1cc(/C=N/n2c(C)n[nH]c2=S)ccc1OCc1ccccc1 | 4.09%
28 | COc1ccc(CC(=O)NCC(=O)N/N=C/c2cc(Br)ccc2OC)cc1 | 20.7%
29 | COCCNC(=O)c1cc2c(Br)ccc(Br)c2nc1N | -12.2%
30 | CC(C)OC(=O)CC(=O)CC(O)c1cccc([N+](=O)[O-])c1 (stereo unspecified) | -17.6%
31 | CCOc1ccccc1NC(=O)NC1CCCCCCC1 | 0.28%
32 | CC1(C(=O)NS(=O)(=O)c2ccc(Cl)cc2)CCN1C(=O)CC1CCCC1 (stereo unspecified) | -16%
33 | COc1ccc(NC(=O)C2(C)Cc3c(-c4cccc(NC(C)=O)c4)ccnc3O2)cc1OC (stereo unspecified) | 17.2%
34 | CCN1C(=O)[C@@H]2[C@@H]3CN(S(=O)(=O)c4ccccc4C)[C@@H](c4ccc(Cl)cc4)[C@@H]3C(=O)C[C@@H]2C1=O | -17.8%
35 | O=C(C1CC(=O)N(C2CCCC2)C1)N1CCN(c2cccc(C(F)(F)F)c2)CC1 (stereo unspecified) | -17.8%
36 | Cc1cc2oc(C(=O)Nc3c(C)n(C)n(-c4ccccc4)c3=O)c(C)c2cc1Cl | -21.8%
37 | Cc1cc(Br)cn2c(Cc3ccsc3)c(-c3ccc(C#N)cc3)nc12 | 3.93%
38 | Cn1c(=O)n(C)c2cc(S(=O)(=O)N3CCCc4ccccc43)ccc21 | 5.19%
39 | CCC(=O)N1CCCC1(C)C(=O)Nc1ccc2c(c1)CCN2C(C)=O (stereo unspecified) | 19.1%
40 | CC(=O)Nc1cccc(-c2ccnc3c2CC(C)(C(=O)NCc2ccccc2)O3)c1 (stereo unspecified) | 0%
41 | CCCOc1ccc(C2C(C(=O)c3ccc(C)o3)=C(O)C(=O)N2CCCn2ccnc2)cc1 (stereo unspecified) | -63.3% (active)
42 | COC(=O)C1(C(=O)OC)C/C=C\CN(S(=O)(=O)c2ccccc2[N+](=O)[O-])CCC1 | 25.7%
43 | CN(CCO)C(=O)c1nc[nH]c1C(=O)N(C)Cc1ccccc1 | -16.2%
44 | N#CC1=C(N)C(C#N)(C#N)[C@H](c2ccsc2)[C@H]2COCC=C12 | -56% (active)

Row | SMILES | max response, negative = inhibition
45 | CCOC(=O)C1CCN(C(=O)COc2cccc3ccccc23)CC1 | 2.44%
46 | CN1CCN(CCNC(=O)Nc2ccc([N+](=O)[O-])cc2)CC1 | -6.94%
47 | N#Cc1cccc(NC(=O)CN2CCCCCC2)c1 | -64.8% (active)
48 | CCc1cccc(CC)c1N1C(=O)CC(Sc2ccccc2N)C1=O (stereo unspecified) | -0.919%
49 | CC(C)c1csc(CN2CCC(CO)(Cc3ccccc3)CC2)n1 | -22%
50 | COc1ccc(-c2ccc(Nc3ccc(S(=O)(=O)N4CCCC4)cc3)nn2)cc1OC | 39.5%
51 | Cc1ccc(S(=O)(=O)N[C@H](CO)C(C)C)cc1 | -14.1%
52 | CC1(C)NC(=O)N(CC(=O)Nc2ccc(-c3ccccc3)cc2)C1=O | 16.4%
53 | CN(C)CCOC(=O)C(c1ccccc1)C1(O)CCCC1 (stereo unspecified) | -12.5%
54 | COc1ccc(OC)c(NC(=O)C2CCCN2S(=O)(=O)c2ccc3c(c2)CC(C)N3C(C)=O)c1 (stereo unspecified) | -11.1%
55 | CC(C)(C)N(CC#CCC(O)(c1ccccc1)C1CCCC1)CCO (stereo unspecified) | 11.7%
56 | CCCC(=O)C1CCN(Cc2ccccc2)CC1 | -29.3%
57 | Cc1nnc(NC(=O)CCCOc2ccccc2)s1 | 14.4%
58 | O=C(NCc1cccnc1)c1cc(C2CCCN(C(=O)C3CCCCC3)C2)on1 (stereo unspecified) | 6.18%
59 | C[C@H]1Cn2cnc(C(=O)N[C@@H](Cc3c[nH]c4ccccc34)C(=O)OC(C)(C)C)c2C(=O)N1 | 5.11%
60 | CCOc1ccc(NC(=O)N2CCN(CC)CC2)cc1 | 6.64%
61 | Nc1cc(OC(=O)c2ccccc2Br)nn1S(=O)(=O)c1ccccc1 | -73.2% (active)
62 | Cc1ccccc1S(=O)(=O)NC(=O)C1(C)CCN1C(=O)C1(c2ccc(Cl)cc2)CC1 (stereo unspecified) | 4.07%
63 | CN(Cc1ccccc1F)C(=O)C(Cc1ccccc1)NC(=O)c1ccccc1 (stereo unspecified) | 41.6%
64 | O=C(NCC(F)(F)F)c1ccc(S(=O)(=O)NCCc2ccc3c(c2)OCCO3)cc1 | 18.6%
65 | Cc1cccc(C)c1NC(=O)N1CC=C(n2c(=O)[nH]c3ccccc32)CC1 | 0%
66 | CCc1ccc2c(c1)C1(NN=C(c3ccccc3)S1)C(=O)N2 (stereo unspecified) | -60.6% (active)

Row | SMILES | max response, negative = inhibition
67 | CCOc1cc(/C=N/Nc2cc(C)nc3ccc(C)cc23)ccc1O | 3.59%
68 | COc1ccc(-c2c(C#N)cnc(C)c2C)c(O)c1OC | 9.2%
69 | CCOc1ccc(NC(=O)N2CC=C(n3c(=O)[nH]c4ccccc43)CC2)cc1 | -51.2% (active)
70 | CCOC(=O)c1[nH]c2ccc(OC)cc2c1NC(=O)CCN1CCN(Cc2ccccc2)CC1 | -54.8% (active)
71 | O=C1CC[C@@H](C(=O)N2CSC[C@@H]2C(=O)Nc2ccc(C(F)(F)F)cc2)N1 | -3.96%
72 | Cc1c(-c2ccccc2)n[nH]c1C(=O)N=Nc1c(O)[nH]c2ccccc12 | 32.7%
73 | CCN(CC)CCNC(=O)c1ccc(NC(=O)c2cc(-c3ccncc3)nc3ccccc23)cc1 | -11%
74 | CCc1cccc(C)c1NC(=O)COC(=O)Cc1ccsc1 | -57.7% (active)
75 | CCN1CCN(C(=O)c2ccccc2N(C)S(=O)(=O)c2ccc(C)cc2)CC1 | -77.3% (active)
76 | COc1ccccc1CN(C)c1nnnn1-c1ccccc1 | 6.89%
77 | CCCCc1c(-c2ccc(Br)cc2)ncn1CCc1ccccc1OC | 65.6%
78 | COc1ccc(NC(=O)C2Cc3c(-c4cccc(NC(C)=O)c4)ccnc3O2)cc1OC (stereo unspecified) | 0%
79 | CCOc1ccc(CN2CCN(CCCc3ccccc3)C(CCO)C2)cc1 (stereo unspecified) | -25.6%
80 | CC(C)C[C@H]1CN([C@@H](Cc2ccccc2)CN2CCC[C@@H]2CN2C(=O)C(=O)NC[C@@H]2Cc2ccc(O)cc2)C(=O)C(=O)N1CCc1ccccc1 | 7.71%
81 | Cc1ccc2sc(N(CCN(C)C)C(=O)/C=C/c3cccs3)nc2c1C | -69.2% (active)
82 | COc1cc(NC(=O)COc2ccccc2Cl)ccc1NC(=O)C(C)C | -74% (active)
83 | CCN1C(=S)N[C@@H](CCc2ccccc2)[C@H](C(=O)OC)[C@H]1C | -63% (active)
84 | COc1ccc(-n2c(-c3ccc(Cl)cc3)n[nH]c2=S)c(OC)c1 | 15.8%
85 | CCN1CCN(C(=O)c2cc3cc4ccc(OC)cc4nc3s2)CC1 | -89.5% (active)
86 | CC(=O)Nc1ccc(N2C(=O)C3C4C=CC(CC4)C3C2=O)cc1 (stereo unspecified) | 3.35%
